12-LOX inh: Primary qHTS assay for inhibitors of human arachidonate 12S-lipoxygenase (ALOX12): Round 2; 580,000 tested, 1.1% active; Potency, µM (series often up to 108 µM), for the others: at the highest dose activity change, negative = inhibition, most hits filed as inhibitors; Polyunsaturated fatty acid lipoxygenase ALOX12 (Homo sapiens), P18054; purified 12hLO, xylenol orange hydroperoxide absorbance; note: potency is the fitted concentration of half-maximal effect; % is set by controls: 0 for no effect and ±100 for the full control effect
Target sequence (P18054 whole entry, looked up): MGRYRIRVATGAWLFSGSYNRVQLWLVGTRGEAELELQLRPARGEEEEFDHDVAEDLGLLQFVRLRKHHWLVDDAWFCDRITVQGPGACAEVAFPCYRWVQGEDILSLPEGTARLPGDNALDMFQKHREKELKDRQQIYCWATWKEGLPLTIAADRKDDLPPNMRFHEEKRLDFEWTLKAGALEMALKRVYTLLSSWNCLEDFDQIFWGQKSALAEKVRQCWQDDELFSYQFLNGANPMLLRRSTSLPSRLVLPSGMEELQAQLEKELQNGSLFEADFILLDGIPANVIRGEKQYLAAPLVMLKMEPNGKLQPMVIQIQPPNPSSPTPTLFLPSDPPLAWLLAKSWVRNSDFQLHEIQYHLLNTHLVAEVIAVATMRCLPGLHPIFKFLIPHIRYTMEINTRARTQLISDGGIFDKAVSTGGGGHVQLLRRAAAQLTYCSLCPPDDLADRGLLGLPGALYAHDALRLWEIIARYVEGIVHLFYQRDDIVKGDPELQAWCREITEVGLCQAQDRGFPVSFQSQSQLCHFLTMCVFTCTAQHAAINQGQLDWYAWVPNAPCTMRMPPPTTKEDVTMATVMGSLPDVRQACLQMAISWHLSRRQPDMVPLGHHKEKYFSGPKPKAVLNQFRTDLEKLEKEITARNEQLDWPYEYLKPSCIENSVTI
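Purified human 12hLO at 150 nM in 25 mM Hepes, 0.01% Triton X-100, pH 7.0, preincubated 15 min at room temperature with compound. Reaction started with 40 uM arachidonic acid, 30 min at room temperature. Hydroperoxide measured by Fe-xylenol orange, 573/405 nm absorbance ratio.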
MmCpn inh: Inhibitors of TCP-1 ring complex (TRiC) of Methanococcus maripaludis (MmCpn): qHTS | purified Mm-Cpn ATPase, ADP Transcreener TR-FRET | 330,000 tested, 0.031% active | Chaperonin Mm-Cpn (Methanococcus maripaludis) | AID 504842, 2011 | Potency, µM (top dose mostly 76.9 µM), for inactives: at the highest dose activity, negative = inhibition, most hits filed as inhibitors; note: potency is the fitted concentration of half-maximal effect; % is set by controls: 0 for no effect and ±100 for the full control effect; nearly all actives have a fitted effect of over 80% in size
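TR-FRET (320 nm excitation; 590 and 665 nm emission) reports ADP made from 10 uM ATP by 25 nM enzyme; compounds were preincubated 10 min, reaction run 30 min, both at 37°C.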
PINK1 expr mod: A Quantitative High throughput Screen to Identify Chemical Modulators of PINK1 Expression | PINK1 immunofluorescence, high-content cytometry, 24 h | 410,000 tested, 0.2% active | Potency, µM (series often up to 76.6 µM), without a hit: at the highest dose activation (PINK1 increase), most hits filed as activators | AID 624263, 2012; active = well fitted activation curve with a large enough effect; inconclusive = small, poorly fitted or top-dose-only effect; cell line not stated here; note: potency is the fitted concentration of half-maximal effect; % of control where 0% means no effect; nearly all actives have a fitted effect of over 65% in size
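A stable cell line was treated with compounds at 5 concentrations for 24 hours, with CCCP as control. PINK1 levels and mitochondrial localization were measured by immunofluorescence with mitochondrial, cell and nuclear markers after fixation, read by laser-scanning cytometry.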
S-ASM inh: Inhibitors of Secretory Acid Sphingomyelinase (S-ASM): qHTS. Sphingomyelin phosphodiesterase (Homo sapiens), P17405. placental ASM, HMU-PC fluorogenic substrate, 60 min. Potency, µM (highest dose often 57.5 µM), without a hit: at the top dose activity change, negative = inhibition, hits mostly inhibitors. 340,000 tested, 0.006% active; note: potency is the fitted concentration of half-maximal effect
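qHTS format. ASM enzyme prepared from human placenta hydrolyses the fluorogenic substrate HMU-PC0 (9 uM final) over 60 min at 37 °C after a 10 min compound preincubation.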
p53 reactivator: qHTS assay for re-activators of p53 using a Luc reporter; H1299 p53-A138V BP100-luciferase reporter, luminescence, 24 h; Potency, µM (series often up to 92.2 µM), for inactives: at the highest dose activity change, positive = activation, usual class: activators; 320,000 tested, 0.063% active; AID 504706, 2011; note: potency is the fitted concentration of half-maximal effect; % of control where 0% means no effect; nearly all actives have a fitted effect of over 45% in size
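p53-null H1299 cells stably carrying temperature-sensitive p53-A138V and a BP100-luciferase reporter were pinned with compounds (4-point, 1:5 series) and held 24 hrs at 37 deg C. Luminescence was read 10 min after detection reagent.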
CCT modulator: High-Throughput Screening for Modulators of Cytosolic Chaperonin Activity | purified chaperonin ATPase assay, HTRF ADP detection, 30 min | activity change, % (test concentration not listed), hits read low | 360,000 tested, 0.3% active; in the data active = activity change below about -30%; note: % is set by controls: 0 for no effect and ±100 for the full control effect
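Nucleotide hydrolysis assay: TRiC at 20–40 nM final (set by batch activity) with 10 uM ATP, 30 min at 37 °C, in presence of 76 uM compound. Detection by competitive ADP HTRF, 30 min ambient.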
* hit, by the source's call; ? = inconclusive; / = not tested or not shown; [ ] = remark or other dose. In the library only some 1.4% were active in any assay of this set; here they are far more common. Unless noted, calls come from the whole dose curve; as a rule, active = well fitted curve in the direction sought with a large enough effect; inconclusive = small, poorly fitted or top-dose-only effect, or another doubt; inactive = no such curve, though single readings can be large; an effect the other way counts as inactive or inconclusive.

SMILES	12-LOX inh	MmCpn inh	PINK1 expr mod	S-ASM inh	p53 reactivator	CCT modulator
CCn1nc(C(=O)N2CCNC(=O)C2)c2ccccc2c1=O	-3%	/	/	/	/	/
CCS(=O)(=O)NCC1(COc2ccccc2)C[C@@H](O)[C@@H](O)C1 (some centres undefined)	56µM*	/	/	/	/	/
Cc1ccc(CN2CCC(CNC(=O)c3cnn(-c4ccccc4)c3C3CCN(C(=O)OC(C)(C)C)CC3)CC2)cc1	-5%	/	2%	/	/	/
C=CCNCC(=O)N1N=C(c2ccc3ccccc3c2)CC1c1ccc(OC)cc1 (centres undefined)	?	-2%	-1%	-9%	30%	-1
COc1ccccc1N1CCN([C@@H]2[C@H](O)[C@H](CO)O[C@@H]2CNC(=O)c2ccccc2)CC1	22µM*	/	/	/	/	/
COC(=O)N/N=C(\C)c1ccc(OC(F)F)cc1	-17%	-9%	-4%	2%	10%	-7
CNC(=S)N/N=C/c1cn(CCOc2ccc(OC)cc2)c2ccccc12	40µM*	-3%	-2%	?	3%	-1
O=C(c1ccccc1)C(CN1CCCCC1)c1ccccc1 (centres undefined)	45µM*	/	-2%	1%	/	-4
COCCn1c(C)cc(C(=O)C(=O)Nc2nnc(COc3cc(C)cc(C)c3)s2)c1C	13%	/	/	/	/	/
O=C(CSc1ncnc2ccccc12)Nc1ccc(F)cc1F	11%	/	/	/	/	/
O=C(NCc1ccc(CN2CCCC2)cc1)c1cc(C2CC2)nc2ccccc12	-8%	/	/	/	/	/
O=C(NC(=S)Nc1ccccn1)c1ccccc1	?	1%	1%	2%	?	0
N#CCN(CC#N)C(=O)Cc1cccs1	32µM*	/	/	/	/	/
CCCNC(=O)Cc1ccc(NC(=O)N2CCSc3ncccc32)cc1	3%	/	/	/	/	/
C(=N\N1CCN(C2c3ccccc3-c3ccccc32)CC1)/c1ccccn1	-5%	2%	5%	-8%	-5%	-3
Cc1ccc(F)cc1NC(=O)c1cc(-c2ccc[nH]2)n[nH]1	16µM*	/	/	/	/	/
Cc1ccc(Cn2c(CCCOc3ccc(Cl)cc3Cl)n[nH]c2=S)cc1	16µM*	/	/	/	/	/
Cc1cccc(C(=O)NNC(=S)NC(=O)c2ccc(C(C)(C)C)cc2)c1	18µM*	/	/	/	/	/
O=C(c1cc(-c2ccccc2O)on1)N1CCc2ccccc2C1	?	-2%	5%	-4%	?	1
CC(=O)C1=C(C)N(Cc2ccc(Br)cc2)C(=S)NC1c1cccc(Br)c1 (centres undefined)	32µM*	/	/	/	/	/
O=C1NCc2ccccc2CC12CCN(Cc1c[nH]c3ccccc13)CC2	0%[6.33 µM]	/	/	/	/	/
O=C(/C=C/c1ccc(-c2cccc(Cl)c2)o1)c1cc(Cl)ccc1Cl	18µM*	/	/	/	/	/
NC(c1ccccc1)c1cccnc1 (centres undefined)	?	-11%	0%	0%	/	-1
Cc1cccc(OCCC(=O)OCC(=O)c2cc3ccccc3o2)c1	50µM*	/	/	/	/	/
O=[N+]([O-])c1cccc(N/N=C/c2cccc(O)c2O)c1	11µM*	-3%	3%	-5%	4%	2
SMILES	12-LOX inh	MmCpn inh	PINK1 expr mod	S-ASM inh	p53 reactivator	CCT modulator
CN(C)CCNC(=O)C1CCN(Cc2cc3ccccc3n2Cc2ccccc2)CC1	-30%	/	-2%	/	/	/
OC1CC(c2cc(N3CCN(c4nsc5ccccc45)CC3)ncn2)C1 (centres undefined)	36%	/	/	/	/	/
COc1ccc(CCC(=O)N2CCC3(CC2)NC(=O)N(c2cccc(F)c2)N3)cc1	5µM*	/	/	/	/	/
CCCC1CCC(c2ccc(C(=O)O)cc2)CC1 (centres undefined)	0%	/	/	/	/	/
CCOc1ccc(NC(=O)c2cc3cc(OCC)ccc3n2C)cc1	57%	/	/	/	/	/
O=C(O)C(c1c[nH]c2cc(Cl)ccc12)N1CCN(C/C=C/c2ccccc2)CC1 (centres undefined)	45µM*	/	/	/	/	/
CCOC(=O)C1=C(Cc2ccc(C)cc2)C(=O)c2ccccc2C1=O	11µM*	-2%	/	/	-9%	/
N#Cc1ccc(-c2nc3ccc(Cl)cn3c2Cc2cccc(Cl)c2)cc1	35µM*	/	3%	/	/	0
Oc1ccc(N=Cc2ccc(O)c(O)c2)cc1	/	-10%	1%	-2%	?	1
Cc1cccc(C(=O)NC(=S)NNC(=O)c2ccc(Cl)cc2)c1	28µM*	-1%	2%	3%	10%	0
CC(C)N1C[C@@H]2C[C@H]1C(=O)N(Cc1ccc(OC(F)(F)F)cc1)c1ccccc1O2	37%[176 µM]	/	/	/	/	/
Cc1ccc(C(=O)/C=C/c2ccc(-c3ccc(Cl)c(Cl)c3)o2)cc1	-81%	/	/	/	/	/
Cc1ccc(NC(=O)C2=C(c3ccccc3)NC(=S)NC2c2ccc(Cl)cc2)cc1 (centres undefined)	35µM*	/	/	/	/	/
Cc1ccc2c(-c3cc4ccccc4o3)cc(=O)oc2c1C	-27%	/	/	/	/	/
O=c1cc(-c2c(O)c3ccccc3n(Cc3ccccc3)c2=O)[nH][nH]1	25µM*	-2%	2%	0%	1%	0
Cc1nc(-c2ccc(NS(C)(=O)=O)cc2)cs1	0%	-2%	0%	-3%	2%	-2
O=c1oc2ccccc2c(NC2CCCCC2)c1NS(=O)(=O)c1ccccc1Cl	7%	/	/	/	/	/
O=C(O)Cn1cc(C(=S)N2CCOCC2)c2ccccc21	10µM*	-1%	6%[38.3 µM]	1%	-5%	-1
CCOC(=O)c1sc2nc(CSc3ccccc3)nc(N3CCC(C(N)=O)CC3)c2c1C	-23%	-29%	2%	-6%	-12%	-3
Oc1ccc(-c2csc(Nc3ccc4c(c3)OCO4)n2)c(O)c1	32µM*	/	4%	-12%	/	1
CC(C)CCN1CCC2(CC1)CN[S+](=O)([O-])c1cccnc1O2	6%[6.33 µM]	/	/	/	/	/

Bioassay records: PubChem BioAssay, National Center for Advancing Translational Sciences (NCATS)
